High-throughput results from PubChem BioAssay.
HT1080 IDH1KD tx = kills HT-1080 cells with IDH1 knockdown | HT-1080 IDH1 knockdown viability, ATP luminescence, 48 h | Potency, µM (top dose mostly 46.1 µM), for inactives: at the top dose activity, negative = toxicity, hits mostly cytotoxic | 2% of 360,000 active | AID 686971;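 note: potency is the fitted concentration of half-maximal effect; 0% = DMSO wells and -100% = cell-free medium wells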
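In this qHTS, HT-1080 cells depleted of IDH1 are exposed for 48 h at 37 °C to compound titrations. Toxicity is scored from CellTiter-Glo luminescence, with DMSO as full viability and medium alone as none.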
DT40 TDP1 CPT = growth inhibition of DT40 Tdp1-/-;hTDP1 cells with camptothecin (screen for TDP1 inhibitors); chicken DT40 Tdp1-/-;hTDP1 cells + 20 nM CPT, ATP luminescence, 48 h; Potency, µM (doses to about 46.2 µM), inactives show at the highest dose activity change, negative = growth inhibition, actives largely listed as inhibitors; 12% of 420,000 active; AID 686979; note: potency is the fitted concentration of half-maximal effect; nearly all actives have a fitted effect of over 55% in size
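Chicken DT40 Tdp1-/- cells complemented with human TDP1, 400 cells/well, exposed to compounds plus 20 nM camptothecin for at least 48 h at 37 C; viability read as ATP content by CellTiter-Glo luminescence.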
HT1080-NT tox = kills 2HG-producing HT-1080-NT fibrosarcoma cells; HT-1080-NT fibrosarcoma viability, CellTiter-Glo ATP luminescence, 48 h; AID 686970; Potency, µM (titrated, usually from 46.1 µM), without a hit: at the top dose activity, negative = less viability, actives largely listed as cytotoxic; 1.6% of 360,000 active;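 note: NT is the 2HG producing partner of a matched IDH1 knockdown line; potency is the fitted concentration of half-maximal effect; 0% = DMSO-treated cells and -100% = media-only wells without cells; nearly all actives have a fitted effect of over 55% in size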
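Compounds were tested in concentration-response format on HT-1080-NT cells for 48 hours at 37 degrees C. Cell viability came from CellTiter-Glo luminescence; curves were classified by r2, response magnitude and activity.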
DT40 TDP1 no CPT = qHTS for Inhibitors of human tyrosyl-DNA phosphodiesterase 1 (TDP1): qHTS in cells in absence of CPT; DT40 Tdp1-/- hTDP1 cells, no CPT, ATP luminescence, 48 h; Potency, µM (top dose mostly 46.2 µM), for inactives: at the top dose activity change, negative = growth inhibition, most hits filed as inhibitors; 15% of 420,000 active; note: potency is the fitted concentration of half-maximal effect; nearly all actives have a fitted effect of over 55% in size
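DT40 Tdp1-/-;hTDP1 cells, no CPT (DMSO vehicle only), 400 cells/well; compounds pin-transferred; ≥48 hr, 37 °C; CellTiter-Glo 30 min RT dark, luminescence read.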
IL1B secr inh = inflammasome signaling inhibition, IL-1 beta readout. 4.7% of 360,000 active. activity change, % at 57.5 µM. THP-1 LPS/ATP IL-1B secretion, AlphaLISA, 16 h; active compounds read low; in the data active = activity change below about -50%; inconclusive = mostly about -30% to -49%
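Secreted IL-1B measured by AlphaLISA bead assay after 16 h compound exposure of THP-1 cells; compounds (final up to 57.5 uM) added 1 h before LPS (250 ng/mL) and ATP (1.25 mM) stimulation; lower signal means less secretion.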
uPA surface inh = inhibitors of cell surface uPA generation; Potency, µM (highest dose often 38.3 µM), inactives show at the top dose activity change, negative = inhibition, hits mostly inhibitors; cell surface uPA generation assay, qHTS; AID 540303; 0.31% of 330,000 active; active = well fitted inhibition curve with a large enough effect; inconclusive = small, poorly fitted or top-dose-only effect; inactive = no such curve, though single readings can be large or run the other way; tested in mouse RAW 264.7 cells; note: potency is the fitted concentration of half-maximal effect; nearly all actives have a fitted effect of over 55% in size
* = called active by the depositor; ? = inconclusive; / = not tested or not shown; ! = a repeat was not active. Sampled rows, rich in hits. Any-hit rate of the full collection: about 19%. Unless noted, calls come from the whole dose curve; as a rule, active = well fitted curve in the direction sought with a large enough effect; inconclusive = small, poorly fitted or top-dose-only effect, or another doubt; inactive = no such curve, though single readings can be large; an effect the other way counts as inactive or inconclusive. Unless noted, % is set by controls: 0 for no effect and ±100 for the full control effect.

SMILES	HT1080 IDH1KD tx	DT40 TDP1 CPT	HT1080-NT tox	DT40 TDP1 no CPT	IL1B secr inh	uPA surface inh
Cc1ccccc1NC(=O)COc1ccccc1C(=O)Nc1ccccc1	-2%	-6%	0%	-30%	/	/
CCNC(=S)N/N=C/c1cc(C)n(-c2ccc(Cl)cc2)c1C	-17%	18µM*	-17%	21µM*	?	-10%
COC(=O)c1ccc(NC(=O)COc2ccc(N(C)S(=O)(=O)c3ccc(C)cc3)cc2)cc1	-1%	16µM*	2%	?	7	1%
O=C(NN1c2ccccc2CCc2ccccc21)c1ccccc1Br	-19%	21µM*	-1%	?	7	3%
COCC(C)n1c(-c2ccc3c(c2)NC(=O)CO3)csc1=Nc1ccc(OC(F)F)cc1 (stereo not drawn)	?	5.2µM*	21µM*!	6.5µM*	-26	-12%
Cc1ccc(S(=O)(=O)N(CC(=O)Nc2ccc3c(c2)OCO3)c2ccc(C)c(Cl)c2)cc1	/	16µM*	/	?	/	/
COc1ccc(/C(N)=N/OC(=O)c2ccc(OC)c([N+](=O)[O-])c2)cc1OC	-3%	?	-1%	12µM*	-13	-18%
Cn1c(/C=C/c2ccccc2)nc2ccccc2c1=O	?	-76%	?	?	-2	-13%
CCOc1ccccc1C(=O)Nc1ccc(S(=O)(=O)N(Cc2ccccc2)c2ccccc2)cc1	/	-2%	/	?	/	/
COc1ccc(OC)c(NC(=O)C(C)n2c(=O)c(-c3ccccc3NC(C)=O)nc3ccccc32)c1 (stereo not drawn)	/	23µM*	/	?	/	/
CC1Cc2ccccc2N1C(=O)COC(=O)c1c2c(nc3ccccc13)CCCCC2 (stereo not drawn)	-26%	8.2µM*	-25%	12µM*	?	-6%
COc1ccc([N+](=O)[O-])cc1NC(=O)Cc1ccc(Cl)cc1	?	-18%	?	-22%	-4	-6%
Cc1ccc(-n2c(=O)c3c(C)c(C(=O)N(C)C)sc3n(CC(=O)N(C)c3ccccc3)c2=O)cc1C	/	-27%	/	-26%	/	/
CCC1CCCCN1CCCNC(=O)CNC(=O)c1nn(-c2ccc(OC)c(Cl)c2)c(=O)c2ccccc12 (stereo not drawn)	-16%	-11%	-19%	-26%	?	-3%
Cn1c(NCCN2CCCC2)nc2cc(-c3ccsc3)sc2c1=O	?	21µM*	?	15µM*	-63*	/
c1ccc(COC2CCCN(Cc3nc(-c4cnccn4)no3)C2)nc1 (stereo not drawn)	2%	-3%	7%	17%	8	5%
CC12CCC(O)CC1=CCC1C2CCC2(C)C3=NN=CC3CC12 (stereo not drawn)	33µM*	-17%	?	?	54	16%
Cc1nnsc1C(=O)NC1CCCc2c1cnn2-c1ccccc1F (stereo not drawn)	-11%	10µM*	?	18µM*	4	4%
COc1ccc(-c2cc3nc(C)cc(N4CCN(C(=O)c5cccnc5)CC4)n3n2)cc1	-2%	?	-1%	23µM*	-19	/
Cc1ccc(C(=O)c2cc([N+](=O)[O-])ccc2N2CCCCC2)c(C)c1	?	1µM*	?	0.65µM*	-9	-10%
CCC(C)n1c(=S)[nH]c2c(sc3ccc([N+](=O)[O-])cc32)c1=O (stereo not drawn)	-28%	?	-25%	?	23	0%
O=C1c2ccccc2C(=O)N1CSc1nnc2c3ccccc3n(CCc3ccccc3)c2n1	22%	?	23%	21µM*	-22	1%
CCc1oc(C(=O)O)cc1COC	7%	-1%	7%	5%	21	36%
Cc1ccc(NC(=O)Cn2nnc(C(=O)NCc3ccc(Cl)cc3)c2N)cc1F	-10%	1%	0%	23%	11	1%
O=C(CCn1c(=O)c2cccn2c2cccnc21)N1CCN(c2cccc(C(F)(F)F)c2)CC1	/	15µM*	/	9.2µM*	/	/
SMILES	HT1080 IDH1KD tx	DT40 TDP1 CPT	HT1080-NT tox	DT40 TDP1 no CPT	IL1B secr inh	uPA surface inh
CC(C)(C)c1ccc(C(=O)N2CCC(=O)N(C(COCc3ccccc3)Cc3ccccc3)CC2)cc1 (stereo not drawn)	-13%	15µM*	?	21µM*	-29	?
COc1ccc(NS(=O)(=O)c2ccc3oc(SC)nc3c2)cc1	-23%	12µM*	-8%	9.2µM*	-14	-1%
N=c1ccn(Cc2ccc(F)cc2)cc1	-22%	?	?	10µM*	15	?
COC(=O)C1(Cc2cc(-c3cccnc3)no2)CCN(C(=O)OC(C)(C)C)CC1	10%	?	3%	?	10	8%
CCn1cc(C(=O)O)c(=O)c2cc(F)c(N3CCN(C(=S)NC(=O)c4c(OC)cccc4OC)CC3)cc21	26%	18µM*	24%	26µM*	?	2%
CC(=O)c1ccc(NC(=O)CSc2nc(=O)n3cccc(C)c3n2)cc1	2%	-22%	17%	-29%	0	-4%
CN(C)C(CNC(C(=O)Nc1ccc(F)cc1)c1ccccc1)c1ccccc1 (stereo not drawn)	-27%	-20%	-27%	?	-80*	-3%
O=c1c2c3c(sc2nc(NCCO)n1CCc1ccccc1)CCCCC3	?	5.8µM*	-28%	4.1µM*	-12	?
Cc1ccccc1C(=O)Nc1ccccc1C(=O)NCc1ccccc1	-1%	?	-3%	18µM*	-12	-4%
CC(C)(C)c1ccc(-c2noc(CNC(=O)c3ccco3)n2)cc1	-20%	-29%	-25%	?	-15	-1%
COc1ccc(OCC(O)CNC(=O)c2cccs2)cc1 (stereo not drawn)	16%	2%	26%	3%	11	2%
CCOC(=O)Nc1ccc2c(c1)C(=NNC(=S)NC)c1ccccc1-2	?	4.6µM*	-29%	3.3µM*	27	/
CCC(C)n1c(/C=C/c2ccccc2)nc2ccccc21 (stereo not drawn)	-7%	?	-3%	?	8	?
COc1ccc2nc(NC(=O)C3CCN(S(=O)(=O)c4cccs4)CC3)sc2c1	-28%	23µM*	?	29µM*	-75*	-33%
COc1cccc(CN2CCC2(C)C(=O)Nc2ccc(C)c(O)c2)c1F (stereo not drawn)	?	12µM*	?	12µM*	-52*	/
